Data taken from PubChem BioAssay (NCI).
The panel holds about 83,000 compounds, 20% with a hit somewhere; the sample as a whole holds those more often.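 The test compound was applied at a single concentration to cells in 96-well plates for 48 hours, and percent growth was recorded.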 Unmarked numbers belong to inactive results. Activity calls are given as the source filed them. The calls were made as follows: active = growth percent below 10; inactive = the rest.

Columns and labels:
Experiment in all cases: NCI-60 one-dose screen, 48 h (100 = growth as untreated, 0 = no growth, -100 = all killed)
Settings in all cases: 10 µM unless noted
[1] = system: HCT-15 colon
[2] = system: HT29 colon
[3] = system: SNB-75 CNS
[4] = system: SNB-19 CNS
[5] = system: U251 CNS
[6] = system: PC-3 prostate
[7] = system: SK-MEL-5 melanoma
[8] = system: UACC-62 melanoma
[9] = system: LOX IMVI melanoma
[10] = system: SK-MEL-28 melanoma
[11] = system: SK-MEL-2 melanoma
[12] = system: EKVX NSCLC
[13] = system: SN12C renal
[14] = system: UO-31 renal
[15] = system: TK-10 renal
[16] = system: ACHN renal
[17] = system: CAKI-1 renal
[18] = system: A498 renal
[19] = system: CCRF-CEM leukemia
[20] = system: MOLT-4 leukemia

Compound | growth [1] | growth [2] | growth [3] | growth [4] | growth [5] | growth [6] | growth [7] | growth [8] | growth [9] | growth [10] | growth [11] | growth [12] | growth [13] | growth [14] | growth [15] | growth [16] | growth [17] | growth [18] | growth [19] | growth [20]
c1ccc(Cn2cc3c(c2)-c2oncc2CC3)cc1 | 26.2% | 7.96% (active) | 19% | 35.7% | 28.9% | 31.9% | 39.3% | 23.6% | 45.5% | 53.9% | 53.9% | 41.4% | 47.8% | 41.6% | 77.1% | 56.7% | 47% | 44.6% | 6.94% (active) | –
CCCCCN1C(=O)/C(=c2\sc3n(c2=O)C2C(NN=3)N(CC)C(=O)N2CC)c2ccccc21 (stereo unspecified) | 1.05% (active) | -57.1% (active) | -51.5% (active) | -1.3% (active) | -83.4% (active) | -20.2% (active) | 16.8% | 10.7% | -43.5% (active) | 19.2% | 21.3% | 26.3% | -50.5% (active) | -40.8% (active) | 19.9% | 2.83% (active) | 7.55% (active) | -27.8% (active) | -15.6% (active) | –
COc1ccc(-c2ccc(=O)oc2-c2cc(OC)c(OC)c(OC)c2)cc1O | 12.1% | -24% (active) | 38.8% | 25.3% | 19.8% | 36.9% | -55.5% (active) | 34.7% | 17.8% | 47.4% | 39.6% | 30.9% | 25.7% | 32.4% | 68% | 38.9% | -15.8% (active) | -39.7% (active) | 7.05% (active) | 2.3% (active)
O=C1/C(=C/c2ccc([N+](=O)[O-])cc2)COc2ccc(O)cc21 | 28.3% | 4.43% (active) | 83.4% | 91.4% | 66.1% | 88.3% | 94% | 76.3% | 1.76% (active) | 108% | 109% | 92.3% | 76.8% | 53.7% | 92.7% | 82.7% | 63.6% | 99.5% | 3.96% (active) | –
O=C(N/N=C/c1c(Cl)cccc1Cl)c1cccnc1Nc1cccc(C(F)(F)F)c1 | 26% | 40.4% | 63.1% | 27.7% | 16.4% | 24.3% | 20.5% | 17.2% | 25.8% | 107% | -6.91% (active) | 17.6% | 42.6% | 29.8% | 35.6% | 29.6% | 60.1% | 65.6% | 18.9% | –
CCCCNC(=O)CC1=C(C)/C(=C/c2[nH]c(-c3ccc[nH]3)cc2OC)N=C1C | 2.62% (active) | 9.63% (active) | 65.3% | 67.1% | 28.7% | 6.07% (active) | 1.34% (active) | -28.9% (active) | -36.9% (active) | 31% | 22.1% | 36.4% | 35.3% | -5.12% (active) | 33.5% | 13.7% | 4.74% (active) | 3.74% (active) | 27.2% | –
CCCCn1c(=O)[nH]c(N)c([C@@H]2c3c([nH]c(=O)n(CCCC)c3=O)Oc3ccc4ccccc4c32)c1=O | 6.62% (active) | -44.2% (active) | 87.1% | 64.2% | -20.7% (active) | 24.4% | 67% | 80.1% | -76.2% (active) | 44% | 89.2% | 84.5% | 81% | 3.72% (active) | 73.7% | 2.15% (active) | 51.5% | 101% | -15.9% (active) | –
COc1cc2ncnc(Nc3ccc(F)c(Cl)c3)c2cc1OCC(=O)N1CCN(c2ccccc2)CC1 | 90.7% | 90.4% | 83.7% | 85.9% | 98.9% | 90.6% | 95% | 92.8% | 93.7% | 113% | 102% | 77.6% | 80.4% | 46.5% | 42.4% | 50.6% | 50.6% | 61.2% | 103% | 90.3%
CS(=O)(=O)c1ccc(-c2cnn3ccc(-c4cccc(S(=O)(=O)C5CC5)c4)nc23)cc1 | 57% | 34% | 14% | 67.3% | 68.7% | 40.3% | 63.2% | 53.3% | 44.1% | 69.7% | 49.4% | 67.4% | 55.3% | 49.8% | 45.8% | 54.7% | 52.2% | 30% | 21.3% | 15.3%
COc1ccc(/C=N\Nc2nc(SCCC(C)C)nc(-c3ccc(OC)cc3)c2C#N)cc1 | 74.6% | 55% | -19.4% (active) | 69.5% | 7.04% (active) | 72.3% | 94.3% | 79.1% | 66% | 104% | 103% | 44.8% | 32.2% | -41.4% (active) | 11.2% | -41.5% (active) | 17% | 98.5% | 31.4% | 65.1%
COc1ccc(OC)c(/C=N/Nc2ncnc3c2c(C)nn3C)c1 | 100% | 88.3% | 104% | 98.3% | 96.6% | 99.6% | 98% | 93.5% | 99.5% | 98.8% | 105% | 94.8% | 91.4% | 82.9% | 105% | 105% | 98.7% | 64.4% | 103% | –
O=S(=O)(NCCNc1nccc(-c2c(-c3ccc(F)c(O)c3)nc3sccn23)n1)c1ccc(O)cc1 | 33.1% | 17% | 58.9% | 56.3% | 56.8% | 22.4% | 5.55% (active) | 17.4% | 32.2% | 55.2% | 19.8% | 56.3% | 38.2% | 6.46% (active) | 46.3% | 33.3% | 27.2% | 43.4% | 22.2% | –
Nc1ncnc2c1N=C(c1ccc(Br)cc1)CC(c1cccc(Nc3ccnc4cc(C(F)(F)F)ccc34)c1)N2 (stereo unspecified) | 27.2% | 26.4% | 66.2% | 70.6% | 51% | 39% | 49.5% | 74.3% | 63.3% | 72.2% | 68.5% | 44.4% | 70.6% | 47.2% | 102% | 80% | 56.2% | 63% | 34.3% | 16.8%
COC1=CC(c2ccc[nH]2)=N/C1=C\c1[nH]c(C)c(CC(=O)OCc2ccccc2)c1CCC(=O)OCc1ccccc1 | -56.7% (active) | 0.828% (active) | -6.6% (active) | 25.5% | -71.4% (active) | -40.3% (active) | -93.8% (active) | -69.7% (active) | -80.7% (active) | -52.4% (active) | -61.3% (active) | 4% (active) | -15.6% (active) | -89.3% (active) | -21.5% (active) | -30.6% (active) | -15.9% (active) | -54.1% (active) | -0.154% (active) | –
CS(=O)(=O)Nc1cncc(-c2ccc3ncnc(Nc4cncc(Cl)c4)c3c2)c1 | 92.9% | 80% | 82.4% | 68.2% | 59.2% | 84.7% | 95.4% | 69.6% | 79.7% | 81.6% | 67.6% | 96.1% | 84.3% | 77.7% | 65.2% | 96% | 94.9% | 70.5% | 35.7% | 78.4%
